Compound activity as filed in PubChem.
Hits are enriched below; roughly 3.1% of the tested compounds scored in any of these assays.
Anthrax LF prot – inhibitors of Bacillus anthracis lethal factor protease. inhibition, % at 10 µM. multiplex microsphere protease cleavage assay, LF. 360,000 compounds, 0.12% hits; further: plate controls were buffer without enzyme for full effect and enzyme alone for no effect
Target sequence (P15917 whole entry, looked up): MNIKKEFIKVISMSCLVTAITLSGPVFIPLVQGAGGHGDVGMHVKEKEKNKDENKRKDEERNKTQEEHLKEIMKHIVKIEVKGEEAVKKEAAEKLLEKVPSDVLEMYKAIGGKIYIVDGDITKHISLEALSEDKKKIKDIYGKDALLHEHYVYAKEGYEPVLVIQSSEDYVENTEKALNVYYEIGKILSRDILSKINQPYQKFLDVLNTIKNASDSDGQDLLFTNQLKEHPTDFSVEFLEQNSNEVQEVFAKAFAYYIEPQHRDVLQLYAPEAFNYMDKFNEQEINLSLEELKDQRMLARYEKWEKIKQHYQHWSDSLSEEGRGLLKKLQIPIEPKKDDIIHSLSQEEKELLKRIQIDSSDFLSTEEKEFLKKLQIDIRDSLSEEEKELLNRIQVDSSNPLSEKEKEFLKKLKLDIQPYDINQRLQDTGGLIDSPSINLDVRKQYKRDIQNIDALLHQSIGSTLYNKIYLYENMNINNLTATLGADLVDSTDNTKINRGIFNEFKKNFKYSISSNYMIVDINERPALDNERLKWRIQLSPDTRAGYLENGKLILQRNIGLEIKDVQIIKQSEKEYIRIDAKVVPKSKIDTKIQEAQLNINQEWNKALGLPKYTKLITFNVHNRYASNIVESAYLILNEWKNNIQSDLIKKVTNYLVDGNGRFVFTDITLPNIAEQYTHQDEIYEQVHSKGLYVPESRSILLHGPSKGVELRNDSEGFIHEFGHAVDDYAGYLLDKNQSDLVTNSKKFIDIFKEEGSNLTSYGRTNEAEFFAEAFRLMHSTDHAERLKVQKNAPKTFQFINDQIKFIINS
Autofluor counter – counter-screen for toxin protease inhibitors: compound fluorescence. compound autofluorescence counterscreen, microsphere flow cytometry; stronger effect = higher value. fluorescence intensity (concentration not given with the values). 360,000 compounds, 3.1% hits. AID 624483; in the data active means fluorescence intensity above about 16000; inconclusive means no clear call, values can overlap the other calls
PriA SSB inh – blocks PriA binding to SSB C-terminal tail. AlphaScreen SSBct-PriA binding, biotinylated peptide. inhibition, % at 33 µM. 430,000 compounds, 0.6% hits; in the data active means inhibition mostly above about 37%, no sharp cut-off; inactive means mostly below about 20%;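 further: plate controls were negative control peptide for no effect and reference peptide for full effect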
BoNT F protease – BoNT F light chain protease inhibition | Multiplex microsphere protease cleavage assay, flow cytometry | inhibition, % at 10 µM | 360,000 compounds, 0.22% hits; in the data active means inhibition above about 35%, passing the limit was not always enough; inconclusive means no clear call, values can overlap the other calls; further: plate controls were buffer without enzyme for full effect and enzyme alone for no effect
BoNT-A LC inh2 – BoNT A light chain protease inhibition; multiplex microsphere protease substrate cleavage, flow cytometry; inhibition, % at 10 µM; 360,000 compounds, 0.17% hits; further: plate controls were buffer without enzyme for full effect and enzyme alone for no effect
* = called active by the depositor; ? = inconclusive; / = no result given; ! = a repeat was not active. Unless noted, no stated cut-off is given here; in the data, active means inhibition above about 30%; inconclusive means no clear call, values can overlap the other calls; inactive means below that.

SMILES	Anthrax LF prot	Autofluor counter	PriA SSB inh	BoNT F protease	BoNT-A LC inh2
Cc1ccc(S(=O)(=O)Cc2ccc(C(=O)NCCCN3CCCC3=O)o2)cc1	-1.8	20958*	-4.5	-2.1	-1.4
C#CCn1c(=NC(=O)c2nc3ccccc3s2)sc2cc(NC(C)=O)ccc21	/	/	9.0	/	/
Cn1c(=O)c2c(nc(NCCCN3CCOCC3)n2Cc2cccc(Cl)c2)n(C)c1=O	-0.7	22276*	-25.5	6.4	1.7
Cc1ccc(NC(=O)c2ccc(-n3cncn3)c([N+](=O)[O-])c2)cc1	-4.3	6342	-4.5	-5.8	-0.3
CN1CCN(C(CC(=O)Nc2ccc(OC(F)F)cc2)C(=O)O)CC1 (stereo not given)	/	/	-3.0	/	/
O=C(C1CCCCC1)N1CCC(c2nc3ccccc3[nH]2)CC1	-3.4	7753	-34.0	-1.1	0.3
CCC(C)NC(=O)c1ccccc1NC(=O)c1ccc(CSc2ccc(C)cc2)cc1 (stereo not given)	-3.5	17124*	-7.7	-6.1	-2.9
Cc1ccc(Cn2nc(C(=O)Nc3ccc(Br)cc3)cc2C)cc1	-8.5	3229	-2.9	7.9	-2.4
CCN(CC)CCN(C(=O)c1ccc2c(c1)CCCC2)c1nc2ccc(C)cc2s1	-4.6	5367	14.0	-1.0	1.3
O=C(c1ccco1)N1CCC[C@H](Cc2nc(C3CC3)no2)C1	/	/	-19.0	/	/
O=C(NCc1ccccc1)C1CC2CCCC(C1)C2=O (stereo not given)	-12.3	17138*	-3.0	11.9	?
CCOc1ccc(CC(=O)Nc2sc(Cc3ccccc3)c(C)c2C(N)=O)cc1OCC	3.4	23316*	6.1	3.3	2.4
CS(=O)(=O)N(CC(=O)Nc1cc(Cl)ccc1Cl)c1ccccc1	-2.1	24006*	-14.0	-3.8	-1.8
COc1ccccc1NC(=O)CSc1nnc(-c2ccco2)n1Cc1ccco1	-0.1	19643*	-2.5	-1.4	0.5
CCc1ccc(Nc2n[n+](-c3ccccc3)c(-c3ccc(N(CC)CC)cc3)s2)cc1	18.8	19557*	-5.2	-26.9	22.8
Fc1c(F)c(F)c(C=NNC(=S)Nc2cccnc2)c(F)c1F	/	/	-13.8	/	/
COc1ccc(NC(=O)CN(c2cccc(C(F)(F)F)c2)S(C)(=O)=O)cc1OC	0.1	20812*	5.1	9.3	3.2
CC(=NNC(=O)c1ccc(Cl)c(Cl)c1)c1ccccn1	/	/	-5.6	/	/
Cc1nccn1CCN	/	/	-3.0	/	/
CCOc1ccc2nc(N(CCN(C)C)C(=O)c3ccc(F)cc3)sc2c1	/	/	14.0	/	/
CCOc1ccccc1-n1nnnc1SCc1nc2ccccc2s1	-2.9	17496*	-6.5	-8.4	-4.2
CC(=O)Nc1ccc(S(=O)(=O)NC2(C(F)(F)F)NC(=O)N(C3CCCC3)C2=O)cc1 (stereo not given)	-1.9	22547*	-8.4	-2.0	-0.4
CC(=NC1CC1)C1=C(O)c2ccccc2C1=O	-2.1	22929*	1.9	0.2	?
CC(C)CCOC(=O)C1C(c2ccccc2)C(C(=O)O)C1c1ccccc1 (stereo not given)	0.2	25168*	-5.0	-3.0	-2.6
O=C(c1ccccc1-c1nc(-c2ccccc2)no1)N1CCOCC1	-3.5	18009*	-2.5	4.3	3.7
SMILES	Anthrax LF prot	Autofluor counter	PriA SSB inh	BoNT F protease	BoNT-A LC inh2
O=C(NN=C(c1ccccc1)c1ccccn1)c1ccccc1	-4.0	3602	-4.7	-13.1	-0.9
O=C(c1ccno1)N(CCN1CCOCC1)c1nc2ccccc2s1	/	/	-3.0	/	/
CCOCCn1c(CC)nc2ccccc21	-2.0	3807	-2.8	-10.0	-3.6
O=C(NCCc1ccncc1)c1ccnc2nc[nH]c12	/	/	-11.0	/	/
NC(=O)c1cc2n(n1)CCCO2	/	/	-6.0	/	/
Cc1occc1-c1nnc(SCC(=O)Nc2nc(-c3ccccc3)cs2)o1	2.6	19701*	-6.7	-1.8	0.1
Cc1nc2ccc(C(=O)NCCSC3CCOCC3)cc2s1	/	/	-5.0	/	/
CCn1c(SCC(N)=O)nnc1-c1cc2c(C)nn(-c3ccccc3)c2s1	-0.8	23213*	-15.8	1.5	1.5
Cc1ccc(S(=O)(=O)N=C2NC(=O)/C(=C\c3ccco3)S2)cc1	/	/	-5.7	/	/
CCN(C(=O)CSc1nc2cc(C(=O)OC)ccc2c(=O)n1Cc1ccco1)c1cccc(C)c1	-3.4	16983*	-11.2	-6.7	-3.0
COc1ccc(Nc2nc(N3CCCCC3)nc(N3CCCCC3)n2)c(OC)c1	-4.6	10251	-13.7	-1.7	-1.0
CCOC(=O)C(C)Sc1ncnc2c1oc1ccccc12 (stereo not given)	/	/	-27.0	/	/
COc1ccc(-c2cc(CCCC(=O)NCCc3ccccc3)no2)cc1	-2.3	3846	-11.6	-3.6	-0.3
CN(C)/C(CN1CCN(C=O)CC1)=C1\N=C(c2ccccc2)OC1=O	2.3	23334*	7.7	1.3	1.3
